Each structure is given as a SMILES string. Among all 190,000 compounds or so, fewer than 10 were called active. These entries were drawn from the full list. Potency and affinity values are given separately. Values without a mark were called inactive.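 Rule for the calls: active = EC50 below 50 µM in the dose-response confirmation; inactive = the rest.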

This experiment is described as follows: protection against thapsigargin-triggered cell killing – 384-well, CSM14.1, ATP luminescence, primary screen (AID 1222).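 Note: death triggered by thapsigargin at about 15 µM added after 2 h compound pretreatment; cell ATP read after overnight thapsigargin exposure of roughly 18 to 22 hours; reference of the scale not given here.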 To be noted: CSM14.1 thapsigargin-induced death rescue, at 20 µM, hits give high values.
As for `COc1ccc(C2N(c3ccc(OC)cc3)C(=S)N3CCCN23)cc1` (stereo unspecified), the cellular ATP content (survival) was 3.3%. With `COc1ccccc1NC(=S)N(Cc1ccc(C)cc1)Cc1cccnc1`, the cellular ATP content (survival) is 2.6%. For `Cc1ccc(C(=O)NNC(=O)CSc2nnc(-c3ccccc3)n2Cc2ccccc2)cc1`, the cellular ATP content (survival) was -1.4%. Turning to `O=C(CSc1ncnc2nc[nH]c12)N1CCN(c2ccccc2)CC1`, the cellular ATP content (survival) is 0.6%. As to `CC1CCN(CCC(=O)N/N=C/c2ccc([N+](=O)[O-])cc2)CC1`, the cellular ATP content (survival) was -1.3%. In the case of `CC(C)C(=O)c1cn(CC(=O)N2CCCc3ccccc32)c2ccccc12` it was 0.1%; in that of `O=C(NC1CCCCC1)C(c1ccc2ncccc2c1)N(Cc1ccc(F)cc1)C(=O)c1cccs1` (stereo unspecified), -1.3%. In the case of `COc1ccc(C(C(=O)NC2CCCCC2)N(C(=O)CCCC(=O)Nc2ccccn2)c2ccc3c(c2)OCCO3)cc1` (stereo unspecified) it was 3.5%; in that of `O=C(NC1CCCCC1)C(c1ccc2ncccc2c1)N(Cc1ccco1)C(=O)c1ccc2c(c1)OCCO2` (stereo unspecified), 14.1%; in that of `O=C(NC1CCCCC1)C(c1ccc2ncccc2c1)N(Cc1ccc2c(c1)OCO2)C(=O)c1cccs1` (stereo unspecified), -4%. Take `O=C(NC1CCCCC1)C(c1ccc2ncccc2c1)N(Cc1ccccc1)C(=O)c1cccs1` (stereo unspecified): the cellular ATP content (survival) is -2.1%.

For `O=C(NC1CCCCC1)C(c1ccc2ncccc2c1)N(Cc1cccs1)C(=O)c1cccs1` (stereo unspecified), the cellular ATP content (survival) is -8.2%.

For `COc1ccc(CN(C(=O)c2nsc(Cl)c2Cl)C(C(=O)NC2CCCCC2)c2ccc(OC)cc2)cc1` (stereo unspecified), the cellular ATP content (survival) is -2.1%.

On to `O=C(CCCC(=O)N(c1ccc2c(c1)OCCO2)C(C(=O)NC1CCCCC1)c1ccc(F)cc1)Nc1ccccn1` (stereo unspecified), for which the cellular ATP content (survival) was -0.3%. For `OC(C#CCN1CCOCC1)(c1ccccc1)C1CC1` (stereo unspecified), the cellular ATP content (survival) is -0.9%.

For the compound `COc1ccc(C(CC(=O)O)NC(=O)Cc2ccccc2)cc1OC` (stereo unspecified), the cellular ATP content (survival) is -3%. For `C=CCOc1ccc(C2CC(C)=NN2c2ccccc2)cc1` (stereo unspecified), the cellular ATP content (survival) was 6.2%. Turning to `Cc1ccc2c(c1)nnn2C1CCN(CC(=O)NCc2ccccc2F)CC1`, the cellular ATP content (survival) is 3.5%. Consider `COc1cc(C(C#N)N2N=C(c3ccccc3)CC2c2ccccc2)ccc1O` (stereo unspecified), for which the cellular ATP content (survival) was 0.2%. On to `CN(C)c1nc(N/N=C/c2ccccc2O)nc(Nc2ccc(F)cc2)n1`, for which the cellular ATP content (survival) was -6.9%. Turning to `Fc1cccc(Cc2noc(CN3CCC(c4ccncc4)CC3)n2)c1`, the cellular ATP content (survival) was 1.8%.

As to `O=C(COc1ccc(Cl)cc1Cl)NCCCCc1ccccc1`, the cellular ATP content (survival) was -2.7%. To `CS(=O)(=O)N1CCCC(C(=O)NCc2ccc(F)cc2)C1` (stereo unspecified) belongs 0.6%; to `CC(=O)Nc1sc2c(c1C(c1ccccn1)N1CCN(C)CC1)CCCC2` (stereo unspecified), -0.7%. To `Cc1ccc(-c2nc(CSCC(=O)N3CCN(c4ccccn4)CC3)c(C)o2)cc1` belongs -0.2%; to `COc1ccccc1OCc1ccc(C(=O)NCC(C)C)o1`, 2.9%; to `COc1cccc(CN=C2Nc3ccccc3CS2)c1`, 0.2%. In the case of `O=C(Nc1cc(C(F)(F)F)ccc1N1CCOCC1)c1cccc(F)c1` it was 0.4%; in that of `O=C(Nc1ccccc1)c1nn(-c2ccccc2)c(=O)cc1C(F)(F)F`, 2%; in that of `COc1ccccc1C(C)N(C)Cc1nc(COc2ccccc2)no1` (stereo unspecified), -1.1%. As for `COc1ccc(CCN(Cc2cccs2)S(=O)(=O)c2ccc(S(=O)(=O)N3CCCCCC3)cc2)cc1OC`, the cellular ATP content (survival) was -1.5%. In the case of `O=C1c2cccc(OCC(=O)N3N=C(c4cccs4)CC3c3ccc(F)cc3)c2CCN1Cc1ccccc1` (stereo unspecified), the cellular ATP content (survival) was -2.7%. To `CN1CCc2c(OCC(=O)N3N=C(c4cccs4)CC3c3ccc(F)cc3)cccc2C1=O` (stereo unspecified) belongs 1.4%; to `CC(C)OP(=O)(OC(C)C)C(Nc1ccccc1)c1ccccc1C(F)(F)F` (stereo unspecified), 2.8%; to `CCOC(=O)c1c(NC(=O)C[n+]2ccc(N(C)C)cc2)sc(C)c1C`, -2%. To `Cn1cc(Cl)c(C(=O)NNC(=S)NC2CCCCC2)n1` belongs 1.1%; to `COC(=O)c1sc2ccccc2c1-n1cccc1C(=O)C(=O)Nc1ccc(OC)cc1`, 4.6%. In the case of `COc1ccc(/C=C(/NC(=O)c2ccccc2)c2nc3ccc(Cl)cc3[nH]2)cc1OC` it was 1.1%. For `Cc1ccccc1NS(=O)(=O)c1cc(C(=O)N2CCc3ccccc3C2)ccc1C`, the cellular ATP content (survival) is 0.4%. For the compound `CC(C)(C)C(=O)Nc1nc(=S)ss1`, the cellular ATP content (survival) is 0%. In the case of `CCn1c(NCc2ccc3c(c2)OCO3)nc2ccccc21`, the cellular ATP content (survival) is -1%. To `CCOC(=O)c1cnc(-n2nc(C)cc2C)nc1Nc1ccc2c(c1)OCO2` belongs -1.2%; to `CCn1cc(C(=O)O)c(=O)c2cc(S(=O)(=O)N(C)C)ccc21`, -1.2%. In the case of `O=C(Nc1ccc(N2CCOCC2)cc1)c1ccc(Cl)nc1` it was -0.7%; in that of `CCOc1ccccc1NC(=O)COC(=O)C(CC)c1ccccc1` (stereo unspecified), 0.7%. To `CCCCP(=O)(CCCC)c1ccccc1C(=O)O` belongs -0.7%; to `O=C(OCc1cc(=O)n2c(n1)sc1ccccc12)c1ccc(O)cc1O`, -1.2%. Take `COc1ccc(NC(=S)Nc2ccc(S(N)(=O)=O)cc2)c(OC)c1`: the cellular ATP content (survival) was -0.3%. To `CC(=O)c1c(C)nc2ccc(Br)cc2c1C(=O)O` belongs 0.7%. To `COc1cccc(C2CC(c3cccs3)=NN2C(=S)Nc2ccccc2)c1OC` (stereo unspecified) belongs 2.5%.

Consider `COc1ccc(S(=O)(=O)N2CCC(C(=O)N3CCc4ccccc4C3)CC2)cc1Cl`, for which the cellular ATP content (survival) was 0.7%.

Regarding `CCOC(=O)c1cc2c(=O)n3ccccc3nc2n(Cc2ccccc2Cl)c1=N`, the cellular ATP content (survival) is -1.3%. In the case of `CCCCNS(=O)(=O)c1ccc(S(=O)(=O)NCc2ccncc2)cc1` it was -1.8%. As for `Cc1nc(N2CCC(C(N)=O)CC2)c2c(-c3cccs3)csc2n1`, the cellular ATP content (survival) was -2.2%.

Take `CCOC(=O)C1=C(C)Nc2ccccc2N=C1NC(=O)CCCN1C(=O)c2ccccc2C1=O`: the cellular ATP content (survival) is -1.5%.

`COc1cc([N+](=O)[O-])ccc1NC(=O)c1cccc(NC(=O)C(C)C)c1`: the cellular ATP content (survival) is 2.2%. To `COC(=O)C1=NN(C(C)=O)C2(CC(=O)N(c3cccc(C)c3)C2=O)C1` (stereo unspecified) belongs -0.1%; to `CCN(C(=O)COc1ccccc1)C1CCCCC1`, -1.5%; to `O=C(Nc1nnc(-c2ccco2)o1)c1ccc2ccccc2c1`, 11.1%. To `Cc1cc(NC(=O)CCC(=O)N(CC(=O)NC2CCCC2)c2ccccc2)no1` belongs 0.5%. To `O=c1cc(COn2nnc3ccc(C(F)(F)F)cc32)nc2sccn12` belongs -1.8%; to `O=C(Nc1ccc2nc(-c3cccnc3)[nH]c2c1)C12CC3CC(CC(C3)C1)C2`, -3.6%.

Take `c1ccc(-c2nccc(-c3ccc(-n4cnc5ccccc54)cc3)n2)cc1`: the cellular ATP content (survival) is -0.9%.

On to `Cc1ccc(/C(O)=C2\C(=O)C(=O)N(CCc3c[nH]c4ccccc34)C2c2cccnc2)cc1` (stereo unspecified), for which the cellular ATP content (survival) is 1.1%. Take `CCN1C(=O)/C(=C/c2ccc(N3CCCC3)cc2)NC1=S`: the cellular ATP content (survival) was 0.3%. Consider `CCCN1C(=O)/C(=C/c2ccc(N3CCCC3)c(C)c2)NC1=S`, for which the cellular ATP content (survival) is -2%.

Regarding `O=C(COC(=O)CCNS(=O)(=O)c1ccc2c(c1)OCCO2)NC1CCCc2ccccc21` (stereo unspecified), the cellular ATP content (survival) is -0.1%. In the case of `CCc1nnc(NC(=O)CCC(=O)NC2CCCCC2)s1` it was -0.3%; in that of `CCCCNC(=O)Cc1ccc(Br)cc1`, 0.7%. To `CC1CCC2C(=O)N(c3ccc(Cc4ccncc4)cc3)C(=O)C2C1` (stereo unspecified) belongs 0.4%; to `CC1(C(=O)NCCN2CCOCC2)C=CC2(CCCCC2)N1C(=O)c1ccccc1` (stereo unspecified), -4.5%. In the case of `CC(=O)OCc1cc(-c2nn(C)c(=O)c3ccccc23)ccc1C` it was 1.5%; in that of `O=C(N/N=C/c1ccccc1OC(F)F)C1=COCCO1`, 0.4%; in that of `O=S1(=O)C=CC(Sc2nc3ccccc3[nH]2)C1` (stereo unspecified), 7.3%. As to `Cc1ccc(S(=O)(=O)N2CCN(C(C)CC(=O)O)CC2)cc1` (stereo unspecified), the cellular ATP content (survival) was -0.8%. In the case of `O=C(OCCCC(=O)N1CCOCC1)c1ccccc1` it was -1%. To `COc1cc(CN(C(=S)NCC(=O)NC2CCCC2)C2CCCC2)cc(OC)c1OC` belongs 0.8%.

For the compound `CCOc1ccc(Nc2nc(Cc3nnc(SCC(=O)NC4CCCCC4)n3C)cs2)cc1`, the cellular ATP content (survival) was -0.1%. In the case of `COc1ccc(C(=O)OCC(=O)N(C)C2CCS(=O)(=O)C2)cc1S(=O)(=O)N1CCCc2ccccc21` (stereo unspecified) it was 1.7%. In the case of `COc1ccc2c(c1)N(C(=O)CSc1n[nH]c(C)n1)C(C)(C)C=C2C` it was 5.3%; in that of `COc1ccc(/C=C/C(=O)OCC(=O)Nc2cc(C(F)(F)F)ccc2Cl)cc1`, -2.1%; in that of `Cc1cc(C)c(C(=O)CN2C(=O)NC3(CCCCC3)C2=O)cc1C`, -0.6%. In the case of `COc1ccc(S(=O)(=O)Oc2cccc(/C=N/N=C3/NC(=O)C(CC(=O)O)S3)c2)cc1` (stereo unspecified) it was 7.5%; in that of `CCCN1CCC(NC(=O)Nc2cc(Cl)ccc2OC)CC1`, 0.1%; in that of `CC(=O)N1CCN(c2ccc([N+](=O)[O-])c(NCc3cccnc3)c2)CC1`, -0.8%. In the case of `N#Cc1cc(-c2ccccc2)nc(Oc2ccc(Cl)cc2)n1`, the cellular ATP content (survival) is -1.2%. In the case of `CCCn1nc2cc(C(=O)NCc3ccc(OC(F)(F)F)cc3)ccc2c1OCC` it was -1.1%; in that of `Cc1ccc(S(=O)(=O)c2nc(-c3ccccc3)oc2NCc2cccnc2)cc1`, 3.8%; in that of `Cc1ccc(Nc2nc(-c3ccc(S(=O)(=O)N4CCOCC4)cc3)cs2)cc1Cl`, -1.8%. For the compound `CC(C)(C)N/N=C/c1c(O)n(-c2ccc(Cl)cn2)c(=O)c2ccccc12`, the cellular ATP content (survival) is -1.2%. To `O=C(Nc1cccc(C2OCCCO2)c1)c1cccs1` belongs -3.3%. To `O=C(c1ccc2ccccc2c1)c1c[nH]cc1-c1ccccc1` belongs 0.1%; to `Cc1ccccc1NC(=O)C12CC3CCC1(C)C3(C)CO2` (stereo unspecified), 3.2%. For the compound `CC12COC3(C(=O)Nc4ccccc4)CC1CCC32C` (stereo unspecified), the cellular ATP content (survival) is 0.2%. Turning to `CN(C1CCCCC1)S(=O)(=O)c1ccc(NC(=O)CCC(=O)O)cc1`, the cellular ATP content (survival) is -1.8%.

As for `O=C(N[C@@H](Cc1ccccc1)C(=O)O)c1cccnc1`, the cellular ATP content (survival) was -0.2%. As for `O=[N+]([O-])c1ccc(Nc2nc(Cl)nc(NCCO)n2)cc1`, the cellular ATP content (survival) was -0.9%.

As to `Cc1ccc(S(=O)(=O)N2CCN(C(=O)CSc3nnc(C)c(=O)[nH]3)CC2)cc1`, the cellular ATP content (survival) was 0.3%.

As for `O=C(NC(=S)N1CCN(c2ccccn2)CC1)c1ccco1`, the cellular ATP content (survival) is -0.1%. In the case of `COc1ccccc1NC(=O)C/C(C)=N/NC(=O)COc1c(Br)cc(Br)cc1OC`, the cellular ATP content (survival) is 2.1%.

As to `CCC(=O)N1CCc2cc(S(=O)(=O)CCC(=O)Nc3ccc(CC)cc3)ccc21`, the cellular ATP content (survival) is -3.3%.

As to `O=c1[nH]c(CSc2nnc(-c3ccccc3)n2C2CCCCC2)nc2ccccc12`, the cellular ATP content (survival) was 0.3%. In the case of `CC1C(c2ccccc2)=[N+]([O-])C2(CCCCC2)N1O` (stereo unspecified) it was -0.2%; in that of `Cn1c(=O)c2c(nc(CN3CCN(Cc4ccccc4)CC3)n2CCN2CCOCC2)n(C)c1=O`, 2.6%. `CCOc1ccccc1-n1c(SCC(=O)Nc2nccs2)nnc1-c1ccoc1C`: the cellular ATP content (survival) is 1.4%. In the case of `O=c1[nH]c(CCC2CCCC2)nc2ccccc12` it was -3.1%.

The values above are taken from PubChem BioAssay AID1222 (Sanford-Burnham Center for Chemical Genomics, 2008).
